# Data taken from ChEMBL document CHEMBL2218924, “A broad activity screen in support of a chemogenomic map for kinase signalling research and drug discovery” (Biochem J, 2013).
# Legend:
# [1] = biological target: T1, Ephrin type-A receptor 3 (Homo sapiens) (UniProt P29320); details: at 10 µM
# T1 sequence (whole entry): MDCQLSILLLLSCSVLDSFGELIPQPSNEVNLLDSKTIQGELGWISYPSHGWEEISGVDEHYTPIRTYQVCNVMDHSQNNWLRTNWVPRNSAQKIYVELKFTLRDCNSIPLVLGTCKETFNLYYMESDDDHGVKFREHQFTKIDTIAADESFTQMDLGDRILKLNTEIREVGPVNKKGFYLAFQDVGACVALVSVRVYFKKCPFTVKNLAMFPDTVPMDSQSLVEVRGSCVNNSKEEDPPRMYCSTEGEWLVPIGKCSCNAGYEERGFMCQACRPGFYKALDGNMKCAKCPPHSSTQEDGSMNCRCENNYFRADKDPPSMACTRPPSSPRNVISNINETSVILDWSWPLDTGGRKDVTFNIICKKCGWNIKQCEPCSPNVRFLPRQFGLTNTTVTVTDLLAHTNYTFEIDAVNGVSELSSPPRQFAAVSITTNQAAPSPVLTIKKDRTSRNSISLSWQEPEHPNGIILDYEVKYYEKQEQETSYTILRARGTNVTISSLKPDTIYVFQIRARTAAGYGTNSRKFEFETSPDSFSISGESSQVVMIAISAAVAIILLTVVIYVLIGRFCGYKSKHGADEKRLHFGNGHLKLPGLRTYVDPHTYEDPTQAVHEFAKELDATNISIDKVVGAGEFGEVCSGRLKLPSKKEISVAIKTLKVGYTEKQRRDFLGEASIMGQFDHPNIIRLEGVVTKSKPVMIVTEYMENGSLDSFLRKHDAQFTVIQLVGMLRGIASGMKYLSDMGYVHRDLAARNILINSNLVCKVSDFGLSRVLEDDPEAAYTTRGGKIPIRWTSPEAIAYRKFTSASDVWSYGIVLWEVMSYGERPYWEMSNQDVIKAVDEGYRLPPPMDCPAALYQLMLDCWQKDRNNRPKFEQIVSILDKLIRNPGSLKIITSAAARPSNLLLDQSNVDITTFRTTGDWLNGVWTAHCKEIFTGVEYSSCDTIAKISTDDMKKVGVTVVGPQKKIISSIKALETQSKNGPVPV
# [2] = biological target: Ephrin type-A receptor 7 (Homo sapiens) (UniProt Q15375); details: at 1 µM
# Sequence of Ephrin type-A receptor 7 (Homo sapiens) (Q15375 28-998 limits assumed): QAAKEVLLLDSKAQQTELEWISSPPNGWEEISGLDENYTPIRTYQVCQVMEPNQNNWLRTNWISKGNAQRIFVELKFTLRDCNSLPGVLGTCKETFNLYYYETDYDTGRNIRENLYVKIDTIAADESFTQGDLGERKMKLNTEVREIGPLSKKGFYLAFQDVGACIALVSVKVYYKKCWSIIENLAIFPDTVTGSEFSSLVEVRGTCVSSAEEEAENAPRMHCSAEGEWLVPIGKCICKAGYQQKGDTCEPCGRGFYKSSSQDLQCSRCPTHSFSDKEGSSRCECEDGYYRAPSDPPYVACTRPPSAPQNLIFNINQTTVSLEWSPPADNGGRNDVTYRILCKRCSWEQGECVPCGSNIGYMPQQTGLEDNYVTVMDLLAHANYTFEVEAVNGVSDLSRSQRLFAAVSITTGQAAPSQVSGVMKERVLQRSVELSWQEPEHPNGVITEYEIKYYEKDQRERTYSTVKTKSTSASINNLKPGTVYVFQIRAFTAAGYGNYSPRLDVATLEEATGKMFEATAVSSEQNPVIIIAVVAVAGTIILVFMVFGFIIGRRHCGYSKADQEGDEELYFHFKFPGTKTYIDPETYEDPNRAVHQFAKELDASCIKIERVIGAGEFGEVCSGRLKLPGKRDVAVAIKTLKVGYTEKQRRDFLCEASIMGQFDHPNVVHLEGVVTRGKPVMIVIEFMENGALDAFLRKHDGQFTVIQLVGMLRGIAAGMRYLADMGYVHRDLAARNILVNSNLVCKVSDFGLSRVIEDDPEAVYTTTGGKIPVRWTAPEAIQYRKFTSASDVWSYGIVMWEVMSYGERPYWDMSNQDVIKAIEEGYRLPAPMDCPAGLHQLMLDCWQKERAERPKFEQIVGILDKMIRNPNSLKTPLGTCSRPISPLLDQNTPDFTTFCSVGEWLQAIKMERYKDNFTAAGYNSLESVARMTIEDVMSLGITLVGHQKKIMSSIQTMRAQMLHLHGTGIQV
# [3] = biological target: Ephrin type-A receptor 7 (Homo sapiens) (UniProt Q15375); details: at 10 µM
# [4] = biological target: T2, Ephrin type-A receptor 8 (Homo sapiens) (UniProt P29322); details: at 1 µM
# T2 sequence (whole entry): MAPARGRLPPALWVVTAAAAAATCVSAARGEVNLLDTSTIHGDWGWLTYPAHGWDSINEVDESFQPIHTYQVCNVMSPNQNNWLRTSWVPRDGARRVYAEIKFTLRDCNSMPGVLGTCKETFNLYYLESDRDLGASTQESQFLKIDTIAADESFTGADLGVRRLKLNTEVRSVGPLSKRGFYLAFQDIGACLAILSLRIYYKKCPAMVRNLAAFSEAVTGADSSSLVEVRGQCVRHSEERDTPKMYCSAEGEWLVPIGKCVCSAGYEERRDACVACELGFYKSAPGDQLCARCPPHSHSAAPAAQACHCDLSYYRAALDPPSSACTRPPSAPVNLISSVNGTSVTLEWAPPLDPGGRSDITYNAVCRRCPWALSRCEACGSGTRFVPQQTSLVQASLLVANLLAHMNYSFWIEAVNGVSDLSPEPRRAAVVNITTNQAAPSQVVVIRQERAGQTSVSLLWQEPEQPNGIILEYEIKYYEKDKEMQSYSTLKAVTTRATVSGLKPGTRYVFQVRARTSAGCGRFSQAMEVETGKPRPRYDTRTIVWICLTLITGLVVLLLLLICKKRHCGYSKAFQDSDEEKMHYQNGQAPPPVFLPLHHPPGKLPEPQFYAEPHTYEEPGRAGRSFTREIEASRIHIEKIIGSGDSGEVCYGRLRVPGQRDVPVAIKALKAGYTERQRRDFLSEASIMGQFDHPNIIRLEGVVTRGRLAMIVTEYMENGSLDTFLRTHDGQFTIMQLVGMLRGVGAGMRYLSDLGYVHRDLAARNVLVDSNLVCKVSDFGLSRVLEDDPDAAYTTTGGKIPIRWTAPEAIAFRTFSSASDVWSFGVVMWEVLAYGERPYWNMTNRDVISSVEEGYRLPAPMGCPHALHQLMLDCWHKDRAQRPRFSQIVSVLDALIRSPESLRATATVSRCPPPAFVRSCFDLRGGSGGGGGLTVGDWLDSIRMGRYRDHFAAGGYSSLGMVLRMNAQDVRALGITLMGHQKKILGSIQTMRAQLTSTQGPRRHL
# [5] = biological target: T2, Ephrin type-A receptor 8 (Homo sapiens); details: at 10 µM
# [6] = biological target: T3, Ephrin type-B receptor 1 (Homo sapiens) (UniProt P54762); details: at 1 µM
# T3 sequence (whole entry): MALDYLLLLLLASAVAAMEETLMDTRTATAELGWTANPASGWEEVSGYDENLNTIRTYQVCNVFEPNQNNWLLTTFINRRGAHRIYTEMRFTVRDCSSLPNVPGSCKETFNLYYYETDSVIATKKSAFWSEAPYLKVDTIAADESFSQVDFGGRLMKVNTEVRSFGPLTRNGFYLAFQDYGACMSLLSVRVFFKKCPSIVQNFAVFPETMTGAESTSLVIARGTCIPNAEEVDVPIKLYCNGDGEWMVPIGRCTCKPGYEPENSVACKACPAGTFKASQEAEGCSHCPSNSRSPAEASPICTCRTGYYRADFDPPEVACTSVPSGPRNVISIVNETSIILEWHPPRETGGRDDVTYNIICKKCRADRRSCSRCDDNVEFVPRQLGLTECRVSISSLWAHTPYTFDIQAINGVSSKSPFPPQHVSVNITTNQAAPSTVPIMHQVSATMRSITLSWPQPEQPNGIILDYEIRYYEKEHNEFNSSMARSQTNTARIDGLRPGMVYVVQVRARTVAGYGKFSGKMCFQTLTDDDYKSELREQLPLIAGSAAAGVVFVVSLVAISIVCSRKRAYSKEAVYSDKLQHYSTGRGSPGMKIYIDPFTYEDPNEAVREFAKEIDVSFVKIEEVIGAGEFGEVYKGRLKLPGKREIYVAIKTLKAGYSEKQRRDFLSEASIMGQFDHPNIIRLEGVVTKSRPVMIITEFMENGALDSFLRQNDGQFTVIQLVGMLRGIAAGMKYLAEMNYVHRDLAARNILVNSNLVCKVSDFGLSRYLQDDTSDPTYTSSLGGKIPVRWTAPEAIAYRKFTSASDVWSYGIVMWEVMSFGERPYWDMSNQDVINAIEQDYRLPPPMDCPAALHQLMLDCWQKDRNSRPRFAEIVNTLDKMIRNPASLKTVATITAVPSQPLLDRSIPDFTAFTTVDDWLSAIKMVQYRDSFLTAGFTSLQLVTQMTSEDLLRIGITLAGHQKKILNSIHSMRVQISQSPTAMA
# [7] = biological target: T3, Ephrin type-B receptor 1 (Homo sapiens); details: at 10 µM
# [8] = biological target: T4, Ephrin type-B receptor 4 (Homo sapiens) (UniProt P54760); details: at 1 µM
# T4 sequence (whole entry): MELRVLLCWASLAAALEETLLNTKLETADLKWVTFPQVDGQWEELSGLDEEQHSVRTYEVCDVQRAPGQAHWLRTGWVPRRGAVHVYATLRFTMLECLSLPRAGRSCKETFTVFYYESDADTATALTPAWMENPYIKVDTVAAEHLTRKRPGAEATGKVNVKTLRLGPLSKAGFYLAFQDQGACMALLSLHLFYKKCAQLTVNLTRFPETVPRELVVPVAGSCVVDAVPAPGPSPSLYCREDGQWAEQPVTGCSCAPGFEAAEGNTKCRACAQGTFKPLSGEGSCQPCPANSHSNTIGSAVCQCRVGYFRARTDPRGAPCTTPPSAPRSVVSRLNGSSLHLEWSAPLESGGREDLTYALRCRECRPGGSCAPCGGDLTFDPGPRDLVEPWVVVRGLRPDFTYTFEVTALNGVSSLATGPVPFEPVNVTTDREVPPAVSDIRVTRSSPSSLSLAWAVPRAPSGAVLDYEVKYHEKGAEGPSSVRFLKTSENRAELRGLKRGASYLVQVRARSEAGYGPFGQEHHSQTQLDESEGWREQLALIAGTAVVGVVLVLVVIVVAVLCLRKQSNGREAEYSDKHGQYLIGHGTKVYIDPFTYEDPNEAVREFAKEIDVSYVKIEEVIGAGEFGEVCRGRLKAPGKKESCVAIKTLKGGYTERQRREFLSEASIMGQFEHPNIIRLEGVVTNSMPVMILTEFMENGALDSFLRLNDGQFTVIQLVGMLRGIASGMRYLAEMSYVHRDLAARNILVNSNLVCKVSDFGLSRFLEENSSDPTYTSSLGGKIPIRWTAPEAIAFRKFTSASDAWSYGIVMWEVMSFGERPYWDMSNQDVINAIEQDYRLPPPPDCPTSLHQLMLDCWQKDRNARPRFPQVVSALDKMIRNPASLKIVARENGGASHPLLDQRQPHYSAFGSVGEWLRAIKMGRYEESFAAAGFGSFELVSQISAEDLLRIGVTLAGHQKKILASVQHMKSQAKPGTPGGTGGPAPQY
# [9] = biological target: T4, Ephrin type-B receptor 4 (Homo sapiens); details: at 10 µM
# [10] = biological target: Receptor tyrosine-protein kinase erbB-4 (Homo sapiens) (UniProt Q15303); details: at 1 µM
# Sequence of Receptor tyrosine-protein kinase erbB-4 (Homo sapiens) (Q15303 whole entry): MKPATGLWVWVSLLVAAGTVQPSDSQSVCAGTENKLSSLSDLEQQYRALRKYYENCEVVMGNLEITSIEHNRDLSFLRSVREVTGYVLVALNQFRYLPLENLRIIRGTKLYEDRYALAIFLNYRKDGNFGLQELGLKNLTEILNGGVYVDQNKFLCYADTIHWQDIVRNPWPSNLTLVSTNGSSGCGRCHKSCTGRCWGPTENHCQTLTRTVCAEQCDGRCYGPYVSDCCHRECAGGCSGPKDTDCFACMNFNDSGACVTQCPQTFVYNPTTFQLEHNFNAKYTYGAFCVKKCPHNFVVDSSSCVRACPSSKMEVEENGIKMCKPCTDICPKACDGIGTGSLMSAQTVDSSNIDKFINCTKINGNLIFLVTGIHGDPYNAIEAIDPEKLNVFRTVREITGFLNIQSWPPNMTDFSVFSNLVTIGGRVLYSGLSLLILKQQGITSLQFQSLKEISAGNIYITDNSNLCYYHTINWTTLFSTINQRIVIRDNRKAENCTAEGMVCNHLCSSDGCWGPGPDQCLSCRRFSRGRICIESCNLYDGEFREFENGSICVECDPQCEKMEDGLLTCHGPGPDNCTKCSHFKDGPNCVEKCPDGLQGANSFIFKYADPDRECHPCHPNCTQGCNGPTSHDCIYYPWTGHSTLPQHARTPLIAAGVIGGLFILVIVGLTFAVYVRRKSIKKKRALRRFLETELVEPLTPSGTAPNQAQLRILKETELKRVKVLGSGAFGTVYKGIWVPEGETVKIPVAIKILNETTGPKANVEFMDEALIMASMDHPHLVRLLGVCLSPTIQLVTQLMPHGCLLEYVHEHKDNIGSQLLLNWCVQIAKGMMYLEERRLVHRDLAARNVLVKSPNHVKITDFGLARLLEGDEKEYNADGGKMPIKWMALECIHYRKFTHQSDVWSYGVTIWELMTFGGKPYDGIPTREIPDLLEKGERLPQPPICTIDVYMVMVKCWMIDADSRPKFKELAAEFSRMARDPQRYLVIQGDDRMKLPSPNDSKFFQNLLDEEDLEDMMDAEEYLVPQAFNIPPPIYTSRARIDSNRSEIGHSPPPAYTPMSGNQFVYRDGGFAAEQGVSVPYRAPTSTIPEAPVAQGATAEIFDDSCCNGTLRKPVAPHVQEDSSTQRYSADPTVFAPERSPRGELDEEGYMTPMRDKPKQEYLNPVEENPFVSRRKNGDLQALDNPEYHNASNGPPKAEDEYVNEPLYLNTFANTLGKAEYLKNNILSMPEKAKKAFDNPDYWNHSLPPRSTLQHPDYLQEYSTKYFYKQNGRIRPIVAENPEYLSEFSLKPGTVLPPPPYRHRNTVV
# [11] = biological target: Receptor tyrosine-protein kinase erbB-4 (Homo sapiens) (UniProt Q15303); details: at 10 µM
# [12] = biological target: Focal adhesion kinase 1 (Homo sapiens) (UniProt Q05397); details: at 1 µM
# Sequence of Focal adhesion kinase 1 (Homo sapiens) (Q05397 2-1052 limits assumed): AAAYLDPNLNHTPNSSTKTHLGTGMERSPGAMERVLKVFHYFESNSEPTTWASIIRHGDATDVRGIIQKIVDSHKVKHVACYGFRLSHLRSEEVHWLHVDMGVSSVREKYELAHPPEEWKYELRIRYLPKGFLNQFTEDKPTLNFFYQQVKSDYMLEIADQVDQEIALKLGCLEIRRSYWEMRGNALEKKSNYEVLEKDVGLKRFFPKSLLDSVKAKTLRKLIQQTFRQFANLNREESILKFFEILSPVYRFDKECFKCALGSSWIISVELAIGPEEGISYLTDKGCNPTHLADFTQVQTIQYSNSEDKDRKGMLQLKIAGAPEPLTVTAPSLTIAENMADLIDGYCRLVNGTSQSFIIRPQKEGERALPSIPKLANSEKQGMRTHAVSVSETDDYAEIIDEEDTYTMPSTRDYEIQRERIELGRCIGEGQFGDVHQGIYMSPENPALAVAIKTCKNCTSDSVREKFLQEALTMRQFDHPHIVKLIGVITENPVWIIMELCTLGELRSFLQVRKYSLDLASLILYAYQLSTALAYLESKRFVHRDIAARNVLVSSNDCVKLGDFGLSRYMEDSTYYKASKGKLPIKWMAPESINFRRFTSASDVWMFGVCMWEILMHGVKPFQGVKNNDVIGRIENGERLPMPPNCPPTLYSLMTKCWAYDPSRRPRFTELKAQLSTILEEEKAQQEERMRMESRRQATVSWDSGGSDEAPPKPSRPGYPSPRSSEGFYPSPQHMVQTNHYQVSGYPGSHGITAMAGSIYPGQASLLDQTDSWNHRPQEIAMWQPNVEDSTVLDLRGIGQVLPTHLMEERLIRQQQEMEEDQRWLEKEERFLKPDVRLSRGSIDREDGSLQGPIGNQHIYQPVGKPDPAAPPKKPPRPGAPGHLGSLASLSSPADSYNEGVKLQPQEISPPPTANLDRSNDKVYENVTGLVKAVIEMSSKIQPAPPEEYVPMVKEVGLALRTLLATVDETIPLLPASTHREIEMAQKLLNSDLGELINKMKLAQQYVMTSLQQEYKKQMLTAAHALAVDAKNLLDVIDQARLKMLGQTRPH
# [13] = biological target: Ephrin type-A receptor 4 (Homo sapiens) (UniProt P54764); details: at 10 µM
# Sequence of Ephrin type-A receptor 4 (Homo sapiens) (P54764 whole entry): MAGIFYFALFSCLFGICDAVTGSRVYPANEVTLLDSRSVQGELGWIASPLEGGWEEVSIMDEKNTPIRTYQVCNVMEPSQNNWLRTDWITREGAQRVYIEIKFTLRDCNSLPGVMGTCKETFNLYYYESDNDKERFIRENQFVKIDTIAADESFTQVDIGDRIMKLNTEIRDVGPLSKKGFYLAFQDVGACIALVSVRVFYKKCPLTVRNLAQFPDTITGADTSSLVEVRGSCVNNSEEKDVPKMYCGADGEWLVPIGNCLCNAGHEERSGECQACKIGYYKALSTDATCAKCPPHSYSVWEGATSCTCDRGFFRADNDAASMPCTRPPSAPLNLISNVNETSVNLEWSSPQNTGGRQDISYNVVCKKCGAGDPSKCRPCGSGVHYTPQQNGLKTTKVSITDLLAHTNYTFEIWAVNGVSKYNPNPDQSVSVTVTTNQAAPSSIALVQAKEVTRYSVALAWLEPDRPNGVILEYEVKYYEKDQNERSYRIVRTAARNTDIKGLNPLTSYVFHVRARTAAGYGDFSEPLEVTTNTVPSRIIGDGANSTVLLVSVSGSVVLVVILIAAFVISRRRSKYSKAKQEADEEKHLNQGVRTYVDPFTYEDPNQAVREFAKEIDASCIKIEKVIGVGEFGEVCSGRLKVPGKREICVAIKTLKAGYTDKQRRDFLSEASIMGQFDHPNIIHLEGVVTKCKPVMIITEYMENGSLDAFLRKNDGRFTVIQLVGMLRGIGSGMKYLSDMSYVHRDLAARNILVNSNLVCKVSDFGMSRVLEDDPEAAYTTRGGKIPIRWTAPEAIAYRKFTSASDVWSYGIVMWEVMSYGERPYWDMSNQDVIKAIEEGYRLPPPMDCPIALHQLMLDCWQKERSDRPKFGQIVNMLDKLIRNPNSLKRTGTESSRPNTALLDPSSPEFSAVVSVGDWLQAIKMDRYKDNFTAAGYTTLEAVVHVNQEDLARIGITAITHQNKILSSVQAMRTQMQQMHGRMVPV
# [14] = biological target: T5, Ephrin type-B receptor 3 (Homo sapiens) (UniProt P54753); details: at 1 µM
# T5 sequence (whole entry): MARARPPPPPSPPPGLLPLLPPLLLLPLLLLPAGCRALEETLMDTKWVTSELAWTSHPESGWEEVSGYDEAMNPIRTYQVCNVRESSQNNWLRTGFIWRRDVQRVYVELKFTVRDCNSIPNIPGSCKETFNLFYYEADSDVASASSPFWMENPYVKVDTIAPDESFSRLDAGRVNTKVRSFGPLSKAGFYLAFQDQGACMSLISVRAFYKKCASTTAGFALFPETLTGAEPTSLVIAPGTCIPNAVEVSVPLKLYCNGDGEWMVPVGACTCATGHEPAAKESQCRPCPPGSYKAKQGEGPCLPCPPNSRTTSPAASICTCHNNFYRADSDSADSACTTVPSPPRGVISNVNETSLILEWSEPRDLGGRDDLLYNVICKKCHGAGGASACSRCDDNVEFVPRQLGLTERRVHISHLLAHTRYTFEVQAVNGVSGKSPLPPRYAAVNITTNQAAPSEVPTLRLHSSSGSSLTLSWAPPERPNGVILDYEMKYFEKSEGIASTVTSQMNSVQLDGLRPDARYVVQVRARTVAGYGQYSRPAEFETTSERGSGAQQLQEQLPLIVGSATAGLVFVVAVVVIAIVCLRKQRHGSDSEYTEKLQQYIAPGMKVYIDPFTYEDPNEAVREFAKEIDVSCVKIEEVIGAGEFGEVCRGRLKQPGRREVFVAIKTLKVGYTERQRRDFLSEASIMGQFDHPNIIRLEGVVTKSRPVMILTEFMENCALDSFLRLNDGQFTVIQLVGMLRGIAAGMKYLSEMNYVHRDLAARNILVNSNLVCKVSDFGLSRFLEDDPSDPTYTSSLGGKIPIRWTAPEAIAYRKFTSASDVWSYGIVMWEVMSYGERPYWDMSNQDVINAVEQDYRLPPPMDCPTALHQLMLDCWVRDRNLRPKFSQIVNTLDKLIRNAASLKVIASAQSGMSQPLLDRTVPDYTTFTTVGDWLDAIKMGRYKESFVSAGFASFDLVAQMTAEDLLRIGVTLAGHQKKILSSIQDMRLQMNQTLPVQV
# [15] = biological target: T5, Ephrin type-B receptor 3 (Homo sapiens); details: at 10 µM
compound,measurement,setting,value
O=C(O)/C=C/c1cc(Br)c(Br)c(Br)c1Br,residual activity,[1],79%
same,residual activity,[2],109%
same,residual activity,[3],92%
same,residual activity,[4],100%
same,residual activity,[5],99%
same,residual activity,[6],101%
same,residual activity,[7],89%
same,residual activity,[8],105%
same,residual activity,[9],90%
same,residual activity,[10],59%
same,residual activity,[11],45%
same,residual activity,[12],98%
CN(C)S(=O)(=O)c1ccc2c(c1)/C(=C/c1cc3c([nH]1)CCCC3)C(=O)N2,residual activity,[1],77%
same,residual activity,[13],92%
same,residual activity,[2],94%
same,residual activity,[3],79%
same,residual activity,[4],96%
same,residual activity,[5],85%
same,residual activity,[6],73%
same,residual activity,[7],64%
same,residual activity,[14],120% (inactive)
same,residual activity,[15],94%
same,residual activity,[8],70%
same,residual activity,[9],69%
same,residual activity,[10],88%
same,residual activity,[11],82%
same,residual activity,[12],21%
